What was measured:
Experiment in all cases: log2 ratio of Biotin-Ahx-Ub-VS probe labelling (fragment/DMSO); higher = less target engagement (more negative = stronger competition), active = hit call of the paper (q ≤ 0.05, log2 ratio ≤ -1)
Conditions in all cases: compound concentration: 200 uM; treatment time: 3 h
USP34 = USP34 (UniProt Q70CQ2)
Summary of the method: (§1)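 Values give the average log2 ratio of fragment to vehicle, assessed by unpaired t-test on global-median-normalised Spectronaut label-free quantities. Proteins needed ≥2 unique peptides. HEK293T lysate (495 µg per sample) was treated in triplicate with fragment at 200 µM or vehicle for 3 h and then with Biotin-Ahx-Ub-VS at 0.5 µM final for 1 h. Labelled DUBs were NeutrAvidin-enriched, digested and run by diaPASEF LC-MS/MS.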

USP36 = molecular target: T1, USP36 (UniProt Q9P275)
T1 sequence (whole entry): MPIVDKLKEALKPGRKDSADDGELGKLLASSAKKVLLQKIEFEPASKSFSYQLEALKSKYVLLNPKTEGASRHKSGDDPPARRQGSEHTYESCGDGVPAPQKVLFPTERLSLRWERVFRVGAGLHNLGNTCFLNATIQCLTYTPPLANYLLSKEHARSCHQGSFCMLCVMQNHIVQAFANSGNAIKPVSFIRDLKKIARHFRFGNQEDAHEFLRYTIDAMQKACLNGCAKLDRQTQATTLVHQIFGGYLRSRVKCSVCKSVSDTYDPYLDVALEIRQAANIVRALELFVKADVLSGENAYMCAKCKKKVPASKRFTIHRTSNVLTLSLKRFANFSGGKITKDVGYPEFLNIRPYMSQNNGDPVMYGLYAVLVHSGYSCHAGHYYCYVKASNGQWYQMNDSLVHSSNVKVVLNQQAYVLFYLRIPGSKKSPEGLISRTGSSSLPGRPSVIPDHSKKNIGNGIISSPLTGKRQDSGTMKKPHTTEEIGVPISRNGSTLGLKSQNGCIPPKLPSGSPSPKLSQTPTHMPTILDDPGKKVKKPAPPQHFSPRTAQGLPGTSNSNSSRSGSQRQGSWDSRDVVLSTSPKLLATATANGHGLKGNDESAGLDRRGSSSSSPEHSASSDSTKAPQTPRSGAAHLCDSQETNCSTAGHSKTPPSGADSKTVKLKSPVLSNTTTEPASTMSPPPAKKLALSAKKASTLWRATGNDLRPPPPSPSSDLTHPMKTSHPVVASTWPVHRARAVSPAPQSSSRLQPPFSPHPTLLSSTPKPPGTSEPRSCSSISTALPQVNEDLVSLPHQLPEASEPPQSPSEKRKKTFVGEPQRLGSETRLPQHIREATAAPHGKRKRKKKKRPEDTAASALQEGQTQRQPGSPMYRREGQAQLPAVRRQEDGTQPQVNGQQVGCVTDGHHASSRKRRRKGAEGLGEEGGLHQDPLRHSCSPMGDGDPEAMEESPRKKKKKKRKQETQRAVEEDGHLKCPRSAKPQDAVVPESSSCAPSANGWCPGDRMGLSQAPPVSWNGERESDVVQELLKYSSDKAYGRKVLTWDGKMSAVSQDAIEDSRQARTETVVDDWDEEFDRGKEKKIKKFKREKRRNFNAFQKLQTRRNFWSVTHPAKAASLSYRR
Summary of the method: as §1

USP38 = molecular target: T2, USP38 (UniProt Q8NB14)
T2 sequence (whole entry): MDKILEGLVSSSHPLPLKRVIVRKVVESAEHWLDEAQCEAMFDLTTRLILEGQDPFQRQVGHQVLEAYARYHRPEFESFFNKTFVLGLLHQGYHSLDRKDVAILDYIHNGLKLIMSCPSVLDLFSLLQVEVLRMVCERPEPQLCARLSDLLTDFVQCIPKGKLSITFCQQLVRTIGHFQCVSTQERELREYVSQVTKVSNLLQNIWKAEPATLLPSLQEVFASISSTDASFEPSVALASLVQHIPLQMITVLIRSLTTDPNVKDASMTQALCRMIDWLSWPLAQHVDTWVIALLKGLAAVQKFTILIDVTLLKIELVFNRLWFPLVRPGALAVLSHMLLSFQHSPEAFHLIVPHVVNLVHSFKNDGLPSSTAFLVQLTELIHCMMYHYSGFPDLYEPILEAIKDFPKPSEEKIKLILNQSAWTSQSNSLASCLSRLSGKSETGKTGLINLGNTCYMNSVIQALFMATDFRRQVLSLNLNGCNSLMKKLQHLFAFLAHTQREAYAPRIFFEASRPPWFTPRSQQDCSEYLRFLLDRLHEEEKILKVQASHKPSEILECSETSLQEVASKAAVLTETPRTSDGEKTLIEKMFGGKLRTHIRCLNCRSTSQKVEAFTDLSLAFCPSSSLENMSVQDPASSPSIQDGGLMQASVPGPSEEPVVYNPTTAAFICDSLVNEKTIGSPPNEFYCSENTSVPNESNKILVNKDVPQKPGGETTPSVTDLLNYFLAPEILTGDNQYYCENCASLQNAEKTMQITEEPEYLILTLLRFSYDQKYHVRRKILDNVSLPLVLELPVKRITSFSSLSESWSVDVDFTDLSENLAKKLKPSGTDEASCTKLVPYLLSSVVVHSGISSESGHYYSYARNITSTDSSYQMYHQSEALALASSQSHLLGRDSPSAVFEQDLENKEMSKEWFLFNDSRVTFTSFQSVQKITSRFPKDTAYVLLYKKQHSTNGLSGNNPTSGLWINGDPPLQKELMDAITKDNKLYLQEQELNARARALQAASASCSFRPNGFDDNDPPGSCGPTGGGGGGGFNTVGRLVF
Summary of the method: as §1

USP39 = molecular target: T3, USP39 (UniProt Q53GS9)
T3 sequence (whole entry): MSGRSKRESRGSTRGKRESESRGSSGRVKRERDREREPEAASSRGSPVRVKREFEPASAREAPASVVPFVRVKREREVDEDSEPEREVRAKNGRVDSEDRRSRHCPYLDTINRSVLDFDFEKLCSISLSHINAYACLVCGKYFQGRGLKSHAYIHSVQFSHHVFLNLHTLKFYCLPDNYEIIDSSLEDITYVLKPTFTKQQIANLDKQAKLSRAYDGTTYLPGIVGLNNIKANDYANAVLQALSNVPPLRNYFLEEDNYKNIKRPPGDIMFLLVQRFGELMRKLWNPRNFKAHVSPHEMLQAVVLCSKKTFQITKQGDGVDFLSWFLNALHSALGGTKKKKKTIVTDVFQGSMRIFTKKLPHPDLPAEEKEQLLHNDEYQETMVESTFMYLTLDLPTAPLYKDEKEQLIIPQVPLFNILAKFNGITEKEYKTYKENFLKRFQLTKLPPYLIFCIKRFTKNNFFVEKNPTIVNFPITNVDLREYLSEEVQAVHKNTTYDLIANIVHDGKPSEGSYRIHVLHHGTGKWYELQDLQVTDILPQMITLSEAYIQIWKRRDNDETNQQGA
Summary of the method: as §1

USP4 = molecular target: T4, USP4 (UniProt Q13107)
T4 sequence (whole entry): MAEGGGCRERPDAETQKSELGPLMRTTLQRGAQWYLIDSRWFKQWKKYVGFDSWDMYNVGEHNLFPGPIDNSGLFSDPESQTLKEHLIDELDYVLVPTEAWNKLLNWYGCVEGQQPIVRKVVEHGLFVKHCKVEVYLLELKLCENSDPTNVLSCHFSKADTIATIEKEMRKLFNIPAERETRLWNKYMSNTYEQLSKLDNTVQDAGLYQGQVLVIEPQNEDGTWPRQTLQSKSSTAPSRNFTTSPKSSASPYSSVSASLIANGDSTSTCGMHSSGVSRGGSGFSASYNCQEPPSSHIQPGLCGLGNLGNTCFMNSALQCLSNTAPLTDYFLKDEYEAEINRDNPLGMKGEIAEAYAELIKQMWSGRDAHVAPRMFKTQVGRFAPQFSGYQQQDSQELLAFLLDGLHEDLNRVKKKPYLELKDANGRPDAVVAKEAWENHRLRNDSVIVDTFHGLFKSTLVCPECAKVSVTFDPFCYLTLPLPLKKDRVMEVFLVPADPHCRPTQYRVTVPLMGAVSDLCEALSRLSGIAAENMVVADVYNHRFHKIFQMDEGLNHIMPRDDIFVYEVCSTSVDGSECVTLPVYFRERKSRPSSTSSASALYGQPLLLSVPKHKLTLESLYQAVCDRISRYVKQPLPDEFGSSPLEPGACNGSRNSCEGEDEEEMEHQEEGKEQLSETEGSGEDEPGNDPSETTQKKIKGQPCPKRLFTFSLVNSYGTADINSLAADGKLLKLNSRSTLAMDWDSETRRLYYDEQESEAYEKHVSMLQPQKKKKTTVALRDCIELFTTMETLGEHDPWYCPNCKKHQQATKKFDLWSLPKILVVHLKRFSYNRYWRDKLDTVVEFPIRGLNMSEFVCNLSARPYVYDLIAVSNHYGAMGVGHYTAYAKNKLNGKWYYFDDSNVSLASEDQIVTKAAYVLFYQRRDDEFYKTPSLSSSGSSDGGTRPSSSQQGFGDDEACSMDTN
Summary of the method: as §1

Measured: log2 ratio of Biotin-Ahx-Ub-VS probe labelling

Sequence of USP34 (Q70CQ2 whole entry, the tested form may be a part): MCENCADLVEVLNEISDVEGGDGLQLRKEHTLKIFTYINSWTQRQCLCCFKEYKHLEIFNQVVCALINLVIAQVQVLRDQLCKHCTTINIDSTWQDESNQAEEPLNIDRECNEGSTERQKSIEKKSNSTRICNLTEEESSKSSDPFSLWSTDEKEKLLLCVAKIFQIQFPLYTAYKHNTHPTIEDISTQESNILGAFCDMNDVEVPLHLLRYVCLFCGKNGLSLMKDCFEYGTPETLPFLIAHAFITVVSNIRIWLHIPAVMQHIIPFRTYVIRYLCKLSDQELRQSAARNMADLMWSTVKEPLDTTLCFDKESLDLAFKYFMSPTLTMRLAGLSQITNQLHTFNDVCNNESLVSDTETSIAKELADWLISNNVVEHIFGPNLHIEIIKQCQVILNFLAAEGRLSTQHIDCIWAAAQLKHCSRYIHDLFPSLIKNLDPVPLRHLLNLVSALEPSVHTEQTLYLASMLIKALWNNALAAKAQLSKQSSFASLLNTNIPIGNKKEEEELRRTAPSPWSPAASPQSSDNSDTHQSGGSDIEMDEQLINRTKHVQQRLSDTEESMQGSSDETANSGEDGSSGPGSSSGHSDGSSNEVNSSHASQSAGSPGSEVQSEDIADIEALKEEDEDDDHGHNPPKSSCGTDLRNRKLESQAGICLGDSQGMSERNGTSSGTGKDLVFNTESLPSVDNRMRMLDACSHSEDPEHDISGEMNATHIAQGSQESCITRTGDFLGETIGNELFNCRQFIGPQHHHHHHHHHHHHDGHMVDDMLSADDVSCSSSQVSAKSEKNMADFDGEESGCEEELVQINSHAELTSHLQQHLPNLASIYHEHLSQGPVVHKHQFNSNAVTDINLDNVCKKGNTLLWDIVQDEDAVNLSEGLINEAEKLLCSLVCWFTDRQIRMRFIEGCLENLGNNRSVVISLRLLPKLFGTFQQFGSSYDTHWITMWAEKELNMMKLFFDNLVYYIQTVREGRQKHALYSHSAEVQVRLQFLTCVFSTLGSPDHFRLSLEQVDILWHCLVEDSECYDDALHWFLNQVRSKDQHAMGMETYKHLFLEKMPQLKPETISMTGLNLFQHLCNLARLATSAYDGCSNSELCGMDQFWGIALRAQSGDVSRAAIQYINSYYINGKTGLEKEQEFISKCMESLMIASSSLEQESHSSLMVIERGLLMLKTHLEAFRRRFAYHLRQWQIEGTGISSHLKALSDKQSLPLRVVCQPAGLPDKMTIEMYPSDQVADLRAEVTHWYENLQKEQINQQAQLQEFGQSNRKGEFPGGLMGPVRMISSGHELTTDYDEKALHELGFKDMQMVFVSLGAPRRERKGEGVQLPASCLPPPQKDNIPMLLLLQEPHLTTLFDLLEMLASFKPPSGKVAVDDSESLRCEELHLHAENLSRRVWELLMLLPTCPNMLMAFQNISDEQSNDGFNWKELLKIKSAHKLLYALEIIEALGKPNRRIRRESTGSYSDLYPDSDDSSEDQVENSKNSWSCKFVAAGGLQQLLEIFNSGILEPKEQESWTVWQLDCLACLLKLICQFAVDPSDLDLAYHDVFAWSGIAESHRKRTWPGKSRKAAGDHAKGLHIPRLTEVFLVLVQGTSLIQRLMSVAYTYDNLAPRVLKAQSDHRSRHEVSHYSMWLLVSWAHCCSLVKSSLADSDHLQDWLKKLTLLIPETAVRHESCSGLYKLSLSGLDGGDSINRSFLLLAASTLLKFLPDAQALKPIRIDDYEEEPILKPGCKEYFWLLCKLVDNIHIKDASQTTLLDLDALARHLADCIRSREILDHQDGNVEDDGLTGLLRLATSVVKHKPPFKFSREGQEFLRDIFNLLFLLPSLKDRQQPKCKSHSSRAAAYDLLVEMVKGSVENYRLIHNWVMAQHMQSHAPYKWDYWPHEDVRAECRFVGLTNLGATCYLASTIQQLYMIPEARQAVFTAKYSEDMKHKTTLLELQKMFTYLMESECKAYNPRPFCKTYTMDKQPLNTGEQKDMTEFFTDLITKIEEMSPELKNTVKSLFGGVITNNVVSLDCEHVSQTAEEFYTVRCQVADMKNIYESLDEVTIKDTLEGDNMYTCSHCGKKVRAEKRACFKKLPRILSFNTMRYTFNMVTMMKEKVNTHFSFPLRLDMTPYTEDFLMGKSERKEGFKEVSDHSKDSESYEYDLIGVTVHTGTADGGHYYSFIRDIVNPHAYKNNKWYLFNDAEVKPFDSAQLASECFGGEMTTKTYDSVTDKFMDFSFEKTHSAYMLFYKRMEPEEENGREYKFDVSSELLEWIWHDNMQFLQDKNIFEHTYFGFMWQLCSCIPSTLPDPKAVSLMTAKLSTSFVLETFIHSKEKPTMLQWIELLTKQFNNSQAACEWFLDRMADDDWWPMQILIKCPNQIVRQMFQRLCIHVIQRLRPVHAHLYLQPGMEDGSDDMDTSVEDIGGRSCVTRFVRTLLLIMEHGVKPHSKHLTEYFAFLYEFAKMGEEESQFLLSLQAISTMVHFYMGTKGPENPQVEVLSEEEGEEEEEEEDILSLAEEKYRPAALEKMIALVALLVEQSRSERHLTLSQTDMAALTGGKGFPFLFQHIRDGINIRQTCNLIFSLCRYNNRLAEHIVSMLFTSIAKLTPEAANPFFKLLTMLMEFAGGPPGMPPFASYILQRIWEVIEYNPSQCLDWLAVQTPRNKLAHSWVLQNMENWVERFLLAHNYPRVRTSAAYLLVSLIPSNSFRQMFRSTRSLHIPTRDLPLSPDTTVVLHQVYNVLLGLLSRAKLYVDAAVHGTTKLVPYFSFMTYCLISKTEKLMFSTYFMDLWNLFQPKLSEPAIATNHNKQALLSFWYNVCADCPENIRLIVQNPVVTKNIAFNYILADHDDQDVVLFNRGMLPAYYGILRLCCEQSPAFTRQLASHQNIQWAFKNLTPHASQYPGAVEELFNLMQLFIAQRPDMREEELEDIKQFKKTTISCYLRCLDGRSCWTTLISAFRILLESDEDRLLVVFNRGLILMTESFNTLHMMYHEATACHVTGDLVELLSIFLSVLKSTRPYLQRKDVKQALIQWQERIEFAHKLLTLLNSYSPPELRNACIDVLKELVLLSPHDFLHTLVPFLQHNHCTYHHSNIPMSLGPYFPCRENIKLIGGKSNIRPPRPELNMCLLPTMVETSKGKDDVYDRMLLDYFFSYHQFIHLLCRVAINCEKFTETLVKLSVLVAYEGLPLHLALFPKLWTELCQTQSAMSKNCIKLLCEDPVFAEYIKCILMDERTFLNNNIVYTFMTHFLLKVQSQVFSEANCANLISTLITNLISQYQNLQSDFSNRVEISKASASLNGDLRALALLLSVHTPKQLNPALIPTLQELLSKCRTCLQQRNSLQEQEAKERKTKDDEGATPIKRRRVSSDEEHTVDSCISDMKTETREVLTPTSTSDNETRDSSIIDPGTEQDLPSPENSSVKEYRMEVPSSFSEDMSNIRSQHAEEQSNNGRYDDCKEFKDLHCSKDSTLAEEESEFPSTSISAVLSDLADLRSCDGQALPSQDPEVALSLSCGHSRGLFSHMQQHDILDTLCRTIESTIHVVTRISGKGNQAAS

O=C(CCl)N1CCC(c2nc3ccccc3o2)CC1
inactive: USP34 -0.0485 | USP36 -0.24 | USP38 -0.183 | USP39 0.016 | USP4 -0.231

Reference: the supplement of paper PMC11732987, “Enantioselective OTUD7B fragment discovery through chemoproteomics screening and high-throughput optimisation” (Communications Chemistry, 2025)
